Data as given in PubChem BioAssay (EPA / NIEHS).
Several values for one entry are separate records, joined by “and”; a condition that tells them apart may be missing. Equal values may be shown once. A structure can be active in one record and inactive in another. Activity calls are given as the source filed them. The calls were made as follows: active = hit-call score of the fitted dose curve at least 0.9, where 1 is the maximum; inactive = score below 0.9.

Columns and labels:
[1] = read-out: Interleukin-8 (IL8), CXCL8 (gene 3576); test: BSK_CASM3C_IL8: BioMAP Diversity Plus: CASM3C Assay for Interleukin-8 (IL8) Biomarker Activity (AID 2283042); conditions: primary human coronary artery smooth muscle cells; actives raise or lower the signal;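 also: IL-8 protein level quantified by ELISA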
[2] = read-out: Human Leukocyte Antigen - DR isotype (HLADR), HLA-DRA (gene 3122); test: BSK_CASM3C_HLADR: BioMAP Diversity Plus: CASM3C Assay for Human Leukocyte Antigen - DR isotype (HLADR) Biomarker Activity (AID 2283043); conditions: primary human coronary artery smooth muscle cells; actives raise or lower the signal;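 also: cell-surface HLA-DR protein level quantified by ELISA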
[3] = read-out: Macrophage colony-stimulating factor (MCSF), CSF1 (gene 1435); test: BSK_CASM3C_MCSF: BioMAP Diversity Plus: CASM3C Assay for Macrophage colony-stimulating factor (MCSF) Biomarker Activity (AID 2283044); conditions: primary human coronary artery smooth muscle cells; actives raise or lower the signal;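 also: M-CSF protein amount quantified by ELISA after 24 h exposure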
[4] = read-out: Low-density lipoprotein receptor (LDLR), LDLR (gene 3949); test: BSK_CASM3C_LDLR: BioMAP Diversity Plus: CASM3C Assay for Low-density lipoprotein receptor (LDLR) Biomarker Activity (AID 2283045); conditions: primary human coronary artery smooth muscle cells; actives raise or lower the signal;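 also: LDLR protein level on the cell surface quantified by ELISA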
[5] = read-out: Monocyte Chemoattractant Protein-1 (MCP1), CCL2 (gene 6347); test: BSK_CASM3C_MCP1: BioMAP Diversity Plus: CASM3C Assay for Monocyte Chemoattractant Protein-1 (MCP1) Biomarker Activity (AID 2283046); conditions: primary human coronary artery smooth muscle cells; actives raise or lower the signal;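 also: MCP-1 level quantified by ELISA 24 h after dosing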
[6] = BSK_CASM3C_Proliferation: Cell Proliferation Assessment in the BioMAP Diversity Plus: CASM3C Assay (AID 2283047); conditions: primary human coronary artery smooth muscle cells;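 also: sulforhodamine B total protein stain as relative cell number at 560 nm; sub-confluent cells exposed 48 h before staining; fitted both ways against DMSO so gain or loss of cell number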
[7] = read-out: Monokine induced gamma interferon (MIG), CXCL9 (gene 4283); test: BSK_CASM3C_MIG: BioMAP Diversity Plus: CASM3C Assay for Monokine induced gamma interferon (MIG) Biomarker Activity (AID 2283048); conditions: primary human coronary artery smooth muscle cells; actives raise or lower the signal;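 also: MIG protein level measured by ELISA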
[8] = read-out: serum amyloid A (SAA), SAA1 (gene 6288); test: BSK_CASM3C_SAA: BioMAP Diversity Plus: CASM3C Assay for serum amyloid A (SAA) Biomarker Activity (AID 2283049); conditions: primary human coronary artery smooth muscle cells; actives raise or lower the signal;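 also: SAA protein level quantified by ELISA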
[9] = BSK_CASM3C_SRB: Viability Assessment in the BioMAP Diversity Plus: CASM3C Assay (AID 2283050); conditions: primary human coronary artery smooth muscle cells;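 also: total protein by SRB staining as cytotoxicity measure in parallel cultures; cells exposed to compound for 24 h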
[10] = read-out: Thrombomodulin, THBD (gene 7056); test: BSK_CASM3C_Thrombomodulin: BioMAP Diversity Plus: CASM3C Assay for Thrombomodulin Biomarker Activity (AID 2283051); conditions: primary human coronary artery smooth muscle cells; actives raise or lower the signal;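 also: thrombomodulin protein level measured by ELISA 24 h after dosing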
[11] = read-out: Tissue Factor, F3 (gene 2152); test: BSK_CASM3C_TissueFactor: BioMAP Diversity Plus: CASM3C Assay for Tissue Factor Biomarker Activity (AID 2283052); conditions: primary human coronary artery smooth muscle cells; actives raise or lower the signal;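 also: cell surface tissue factor protein level read by ELISA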
[12] = read-out: Interferon-gamma inducible Protein 10 (IP10), CXCL10 (gene 3627); test: BSK_hDFCGF_IP10: BioMAP Diversity Plus: hDFCGF Assay for Interferon-gamma inducible Protein 10 (IP10) Biomarker Activity (AID 2283053); conditions: primary human foreskin fibroblasts; actives raise or lower the signal
Method in brief: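 ELISA read-out of IP-10 (CXCL10) from primary human skin fibroblasts, 24 h after compound addition. Gain or loss of signal versus DMSO baseline, bidirectional curve fitting.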

[13] = read-out: Urokinase-type plasminogen activator receptor (uPAR), PLAUR (gene 5329); test: BSK_CASM3C_uPAR: BioMAP Diversity Plus: CASM3C Assay for Urokinase-type plasminogen activator receptor (uPAR) Biomarker Activity (AID 2283054); conditions: primary human coronary artery smooth muscle cells; actives raise or lower the signal;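 also: cell-surface uPAR protein level quantified by ELISA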
[14] = read-out: Vascular cell adhesion molecule 1 (VCAM1), VCAM1 (gene 7412); test: BSK_CASM3C_VCAM1: BioMAP Diversity Plus: CASM3C Assay for Vascular cell adhesion molecule 1 (VCAM1) Biomarker Activity (AID 2283055); conditions: primary human coronary artery smooth muscle cells; actives raise or lower the signal;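 also: VCAM-1 protein level quantified by ELISA on the cells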
[15] = read-out: Collagen III, COL3A1 (gene 1281); test: BSK_hDFCGF_CollagenIII: BioMAP Diversity Plus: hDFCGF Assay for Collagen III Biomarker Activity (AID 2283056); conditions: primary human foreskin fibroblasts; actives raise or lower the signal
Method in brief: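 Response relative to DMSO, fitted in both directions, reflects ELISA-measured collagen III in human primary skin fibroblasts 24 h after compound addition.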

[16] = read-out: Epidermal growth factor receptor (EGFR), EGFR (gene 1956); test: BSK_hDFCGF_EGFR: BioMAP Diversity Plus: hDFCGF Assay for Epidermal growth factor receptor (EGFR) Biomarker Activity (AID 2283057); conditions: primary human foreskin fibroblasts; actives raise or lower the signal
Method in brief: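 ELISA readout of EGFR on human dermal fibroblasts (primary foreskin cells), 24 h post-dosing; bidirectional curve fit vs DMSO baseline, gain or loss of signal scored.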

[17] = read-out: Interleukin-8 (IL8), CXCL8 (gene 3576); test: BSK_hDFCGF_IL8: BioMAP Diversity Plus: hDFCGF Assay for Interleukin-8 (IL8) Biomarker Activity (AID 2283058); conditions: primary human foreskin fibroblasts; actives raise or lower the signal
Method in brief: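 Fibroblast monolayers (human foreskin, hDFCGF) received test chemical for 24 h before ELISA detection of IL-8; either increases or decreases relative to DMSO count as activity.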

[18] = BSK_hDFCGF_Proliferation: Cell Proliferation Assessment in the BioMAP Diversity Plus: hDFCGF Assay (AID 2283059); conditions: primary human foreskin fibroblasts;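 also: curves fitted for both rise and fall of signal versus DMSO baseline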
Method in brief: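 Primary human foreskin fibroblasts, sub-confluent; […]; 10% TCA fix, 0.1% SRB stain, A560 total protein. Gain/loss fitted bidirectionally vs DMSO control.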

[19] = read-out: Macrophage colony-stimulating factor (MCSF), CSF1 (gene 1435); test: BSK_hDFCGF_MCSF: BioMAP Diversity Plus: hDFCGF Assay for Macrophage colony-stimulating factor (MCSF) Biomarker Activity (AID 2283060); conditions: primary human foreskin fibroblasts; actives raise or lower the signal
Method in brief: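 fibroblasts (human foreskin, primary), 24 h post-dose; M-CSF by ELISA; bidirectional fit, DMSO = baseline.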

[20] = BSK_hDFCGF_SRB: Viability Assessment in the BioMAP Diversity Plus: hDFCGF Assay (AID 2283061); conditions: primary human foreskin fibroblasts;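 also: cells exposed to compound for 24 h before the read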
Method in brief: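 SRB-based viability read on primary human skin fibroblasts at 24 h: TCA fixation, 0.1% dye, 560 nm. Gain or loss of signal is fitted against the DMSO negative control.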

Measured: AC50

O=C(O)COc1nc(Cl)c(Cl)cc1Cl
inactive: all assays above

Cc1cc(Cl)ccc1OCC(=O)O
not listed: [12]
inactive: all other assays above

CCOP(=S)(OCC)SCn1c(=O)oc2cc(Cl)ccc21
active: [1] 4.25 µM | [10] 19.9 µM | [15] 20 µM | [18] 15.5 µM | [19] 14.3 µM
not listed: [12]
inactive: all other assays above

COc1nc(C)nc(NC(=O)NS(=O)(=O)c2ccccc2CCC(F)(F)F)n1
inactive: [1] | [2] | [3] | [4] | [5] | [6] | [7] | [8] | [9] | [10] | [11] | [13] | [14] | [15] | [16] | [17] | [18] | [19] | [20]
active: [15] 0.213 µM

CCCCNC(=O)OCC#CI
active: [1] 36.6 µM | [2] 30.8 µM and 24.6 µM | [3] 26.4 µM and 15.8 µM | [5] 20.8 µM and 24.5 µM | [6] 6.91 µM and 7.15 µM | [7] 29.5 µM and 28.7 µM | [8] 14.8 µM and 14.3 µM | [9] 30.5 µM and 30.6 µM | [10] 4.72 µM and 36.3 µM | [11] 24.6 µM | [12] 3.5 µM and 5.34 µM | [13] 12.7 µM and 13.9 µM | [14] 11.1 µM and 14.6 µM | [15] 7.69 µM and 7.7 µM | [16] 11.6 µM | [17] 10.2 µM and 11 µM | [18] 134 nM and 534 nM | [19] 5.14 µM and 9.67 µM | [20] 12.4 µM and 3.49 µM
inactive: [4] | [11] | [16]

CCCCNC(=O)n1c(NC(=O)OC)nc2ccccc21
active: [10] 17.4 µM | [12] 33.8 µM | [18] 15 µM
inactive: all other assays above
